The source of these data is PubChem BioAssay (NCI).

Holding throughout (assay): NCI-60 one-dose screen, 48 h (100 = growth as untreated, 0 = no growth, -100 = all killed)
The subject of test [1] is NCI-H23 lung. The note with it: 10 µM unless noted.
Test [2] has as its system NCI-H226 lung. Particulars: 10 µM unless noted.
For test [3], the system named is NCI-H322M lung. Particulars: 10 µM unless noted.
For test [4], the system named is HOP-62 NSCLC. Particulars: 10 µM unless noted.
For test [5], the system named is NCI-H460 lung. Particulars: 10 µM unless noted.
The test system of test [6] is HOP-92 NSCLC. The note with it: 10 µM unless noted.
The test system of test [7] is NCI-H522 lung. Particulars: 10 µM unless noted.
Test [8] has as its system A549/ATCC NSCLC. The note with it: 10 µM unless noted.
Test [9] relates to 786-0 renal. The note with it: 10 µM unless noted.
Test [10] relates to COLO 205 colon. Particulars: 10 µM unless noted.
For test [11], the system named is DU-145 prostate. The note with it: 10 µM unless noted.
Test [12] has as its system K-562 leukemia. Particulars: 10 µM unless noted.
Test [13] relates to MALME-3M melanoma. The note with it: 10 µM unless noted.
Test [14] concerns MDA-MB-231 breast. The note with it: 10 µM unless noted.
Test [15] has as its system RXF 393 renal. Particulars: 10 µM unless noted.
The subject of test [16] is SF-268 CNS. The note with it: 10 µM unless noted.
Test [17] relates to SF-295 CNS. The note with it: 10 µM unless noted.
The test system of test [18] is SF-539 CNS. Particulars: 10 µM unless noted.
The subject of test [19] is UACC-257 melanoma. The note with it: 10 µM.
For test [20], the system named is M14 melanoma. The note with it: 10 µM unless noted.

About 83,000 compounds went through this panel and 20% of them were active in at least one assay; those are over-represented in the sample as a whole.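 48-hour exposure, single concentration, 96-well plates; percent growth endpoint where 0 means no net growth. Active: below 10.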 Unmarked numbers belong to inactive results. Calls of active or inactive are those of the source.

Consider `COc1ccc2c(c1)c(-c1nnc(N)nc1-c1cn(C)c3ccccc13)cn2C`, for which the growth is 92.4% in test [1]; 86.5% in [2]; 90.4% in test [3]; 89.1% in [4]; 99.5% in [5]; 97.9% in test [6]. The growth in test [7] was 85%; in [8], 95.8%; in test [9], 90.7%; in test [10], 104%; in test [11] it was 104%; in test [12], 83.5%. Besides, the growth was 85.6% in test [13]; 91.1% in test [14]; 93.2% in [15]; 101% in [16]; 99.5% in test [17]; 91.8% in [18]. Also, the growth in [19] was 93.8%; in test [20], 85.7%.

Take `O=C1Nc2ccc(Br)cc2/C1=N\c1nnc(-c2ccc(Cl)cc2)o1`: the growth in test [1] is 79.8%; in test [2], 80.3%; in test [3] it was 94.2%; in [4], 66%; in test [5], 46.3%; in test [6], 79.7%. Besides, the growth in [7] is 59.8%; in [8], 54%; in test [9], 91.4%; in [10] it was 83.3%; in [11], 73.3%; in test [12] it was 16.9%. Further, the growth in test [13] was 34.1%; in [14] it was 75.2%; in test [15], 87.9%; in [16], 75.2%; in [17] it was 75.1%; in [18], 64.5%. In addition, the figures for the growth in test [19] and in [20] were 91.6% and 51.2%, respectively.

Regarding `CCN1C(=O)N(CC)C2SC(N/N=C/c3ccc(F)cc3)=NC21` (stereo not given), the growth is 29.6% in test [1]; 48.1% in [2]; 55.2% in [3]; 33% in test [4]; 4.72% (active) in test [5]; -0.0922% (active) in test [6]. The growth in test [7] is -32.8% (active); in [8], 26.4%; in test [9], 30.3%; in test [10], -49.1% (active); in test [11] it was 16%; in test [12], 14.2%. For the same molecule, the growth was 54.7% in test [13]; 32.4% in [14]; 47.3% in test [15]; 42.4% in test [16]; 12.1% in [17]; -4.01% (active) in test [18]. The results for the growth in test [19] and in [20] were 57.8% and 14.6%, respectively.

Turning to `N/C(=N\c1nc2ccc([N+](=O)[O-])cc2s1)C(Cl)(Cl)Cl`, the growth was 91.3% in test [1]; 85.2% in test [2]; 10.5% in test [3]; 41.9% in [4]; 14.3% in test [5]; 36.2% in test [6]. Further, the growth is 85.3% in test [7]; 26.5% in test [8]; 80.5% in test [9]; 32% in test [10]; 1.66% (active) in test [11]; 81.2% in [12]. Besides, the growth in test [13] is 77.4%; in [14] it was 63.1%; in test [15], 44.3%; in [16], 71.3%; in test [17], 19.6%; in [18] it was 63.5%. The growth in [19] was 85.1%; in test [20], 85.5%.

On to `NS(=O)(=O)c1ccc(Nc2nc(N/N=C/c3ccc([N+](=O)[O-])cc3)nc(Nc3ccccc3)n2)cc1`, for which the growth is 12.2% in test [1]; 59.6% in [2]; 39.5% in test [3]; 9.49% (active) in [4]; 1.55% (active) in [5]; 49.1% in [6]. Moreover, the growth in [7] was 48.3%; in [8], 96.9%; in test [9], 10.4%; in test [10], 23.1%; in test [11], 43.6%; in test [12], 20.3%. Moreover, the growth in test [13] is 36.9%; in test [14], 45.8%; in [15], -5.96% (active); in [16], 26.9%; in test [17], 57.1%; in test [18], -36.3% (active). In addition, the growth in test [19] is 82.5%; in [20] it was 13.3%.

As for `CC1CCc2c(sc3nc(SCC(=O)N/N=C/c4cccc(O)c4O)n(-c4ccccc4)c(=O)c23)C1` (stereo not given), the growth in test [1] was 88%; in test [2], 87.4%; in [3] it was 96.8%; in test [4], 71.2%; in test [5] it was 88.4%; in test [6], 45.4%. Also, the growth in test [7] was 83.1%; in test [8], 86.2%; in test [9] it was 99.7%; in test [10] it was 110%; in test [11] it was 74.7%; in test [12], 77.6%. For the same molecule, the growth in [13] is 95.1%; in test [14], 84.6%; in test [15], -2.02% (active); in test [16] it was 105%; in test [17], 86.7%; in test [18], 94.7%. For the same molecule, the growth was 100% in [19] and 84.4% in [20].

On to `C(=C(\C1=NCCN1)n1cnc2ccccc21)/c1ccc2ccccc2c1`, for which the growth was 65.4% in test [1]; 62.6% in test [2]; 73.2% in test [3]; 79.4% in test [4]; 86.5% in [5]; -2.7% (active) in [6]. In addition, the growth in test [7] was 14.7%; in test [8] it was 86%; in test [9], 74.6%; in test [10], 77.1%; in test [11], 68.7%; in [12], 25.4%. For the same molecule, the growth is 79.2% in test [13]; 62.5% in test [14]; -14.1% (active) in test [15]; 81.8% in test [16]; 77.7% in test [17]; 82% in [18]. In addition, the values for the growth in test [19] and in test [20] were 82.3% and 61.7%, respectively.

Turning to `O=c1[nH]c(CCl)nc2c1cnn2-c1ccccc1`, the growth was 101% in [1]; 110% in [2]; 101% in [3]; 125% in test [4]; 101% in test [5]; 101% in test [6]. Moreover, the growth in [7] is 103%; in test [8], 98.6%; in test [9] it was 77.9%; in test [10] it was 114%; in test [11], 98.6%; in test [12] it was 87.5%. The growth was 110% in test [13]; 101% in test [14]; 94.1% in [15]; 99.9% in test [16]; 110% in test [17]; 97.1% in [18]. Besides, the results for the growth in test [19] and in test [20] were 96.2% and 95.7%, respectively.
